High-throughput results as filed in PubChem BioAssay.
Compounds with a hit are over-represented: about 11% of the library has one in this group of screens.
12-hLO inh: blocks human 12-lipoxygenase activity. hit rate 0.12% among 150,000. P18054. Potency, µM (titrated, usually from 57.1 µM), hits mostly inhibitors. purified 12-hLO, xylenol orange hydroperoxide absorbance; active means well fitted curve in the direction sought with a large enough effect; inconclusive means small, poorly fitted or top-dose-only effect, or another doubt; inactive means no such curve, though single readings can be large; an effect the other way counts as inactive or inconclusive; further: nearly all actives have a fitted effect of over 55% in size
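Purified human 12hLO (150 nM), preincubated 15 min with compound, then 40 uM arachidonic acid for 30 min, room temperature, Hepes pH 7.0 with 0.01% Triton X-100. Hydroperoxide detected by ferrous iron/xylenol orange; 573/405 nm absorbance ratio gives reaction progress.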
PNC assembly inh: perinucleolar compartment assembly inhibition; PC3M PTB-GFP, PNC prevalence imaging, 16 h; active compounds read low; activity change (PNC), negative = inhibition, % at 10 µM; hit rate 3.1% among 140,000; AID 2417;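 active means readout at or below -70, meaning at least 70% loss of cells showing the perinucleolar compartment, a nuclear body marking cancer cells; inconclusive means readout between -30 and a set limit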
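PC3M cells stably expressing PTB-GFP, 750–1000 cells/well, treated 16 h at 37 °C with compound (23 nl of library stock), in duplicate. After paraformaldehyde fixation and Hoechst stain, imaged at 20x; PNC prevalence scored by image analysis.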
IMPase Li cell: membrane-permeable IMPase blocker, potentiated with lithium | CHO-M1 cells, IP1 TR-FRET (IP-One), carbachol + lithium | Potency, µM (top dose mostly 59.4 µM), most hits filed as inhibitors | hit rate 0.35% among 210,000 | AID 1457; active means well fitted curve in the direction sought with a large enough effect; inconclusive means small, poorly fitted or top-dose-only effect, or another doubt; inactive means no such curve, though single readings can be large; an effect the other way counts as inactive or inconclusive;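 further: IP1 builds up when IMPase is blocked and the TR-FRET signal falls; nearly all actives have a fitted effect of over 50% in size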
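CHO-M1, 2000 cells/well, 16–30 h culture; cpd + low Li+, 30 min 37C; lysis with d2-IP1/Eu-anti-IP1 Ab, 10 min RT; TR-FRET 665/620 ratio and 620 channel; AC50 via Hill.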
IMPase cell inh: IMPase inhibition in cells; CHO-M1 cells, IP1 accumulation, HTRF TR-FRET ratio; inhibition (IP1 accumulation), % at 46.1 µM; 120,000 tested, under 10 active; active means well fitted curve in the direction sought with a large enough effect in the signal ratio, not every such curve was filed as active; inconclusive means small, poorly fitted or top-dose-only effect, or a change in a side signal; inactive means no such curve, though single readings can be large or run the other way; the % refers to the signal ratio;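 further: cells stimulated with carbachol in lithium chloride buffer; higher means more IMPase inhibition seen as more IP1 and lower FRET ratio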
Target sequence (P97697 whole entry, looked up): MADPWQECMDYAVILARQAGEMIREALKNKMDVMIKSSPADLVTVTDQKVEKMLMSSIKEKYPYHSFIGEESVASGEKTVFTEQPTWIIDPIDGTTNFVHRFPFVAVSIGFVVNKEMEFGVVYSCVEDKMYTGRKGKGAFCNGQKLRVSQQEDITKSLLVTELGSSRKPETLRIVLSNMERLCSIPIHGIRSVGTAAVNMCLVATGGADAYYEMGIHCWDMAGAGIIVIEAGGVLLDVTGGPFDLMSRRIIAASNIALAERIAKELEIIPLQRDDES
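Cellular IMPase inhibition is scored as a rise in cytosolic IP1, detected by competitive TR-FRET between d2-labelled IP1 and a europium anti-IP1 antibody. M1-expressing CHO cells were stimulated with carbachol for 30 min at 37C, with lithium (50 mM LiCl) present in the buffer.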
HPGD inh: inhibitors of human 15-hydroxyprostaglandin dehydrogenase (HPGD); P15428; purified HPGD, NADH fluorescence kinetic, PGE2 substrate; Potency, µM, most hits filed as inhibitors; hit rate 4.3% among 150,000; AID 894
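NADH formation kinetics: reaction with 30 uM PGE2 and 1 mM NAD+ (final), 20 nM enzyme, Tris-HCl pH 8 with Tween 20, after 15 min compound preincubation at room temperature. Fluorescence change, last versus first of five reads.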
ALDH1A1 block: inhibitors of human aldehyde dehydrogenase 1A1; Purified ALDH1A1, NADH fluorescence, propionaldehyde substrate; Potency, µM (series often up to 75.3 µM), most hits filed as inhibitors; hit rate 7.3% among 220,000
Target sequence (P00352 whole entry, looked up): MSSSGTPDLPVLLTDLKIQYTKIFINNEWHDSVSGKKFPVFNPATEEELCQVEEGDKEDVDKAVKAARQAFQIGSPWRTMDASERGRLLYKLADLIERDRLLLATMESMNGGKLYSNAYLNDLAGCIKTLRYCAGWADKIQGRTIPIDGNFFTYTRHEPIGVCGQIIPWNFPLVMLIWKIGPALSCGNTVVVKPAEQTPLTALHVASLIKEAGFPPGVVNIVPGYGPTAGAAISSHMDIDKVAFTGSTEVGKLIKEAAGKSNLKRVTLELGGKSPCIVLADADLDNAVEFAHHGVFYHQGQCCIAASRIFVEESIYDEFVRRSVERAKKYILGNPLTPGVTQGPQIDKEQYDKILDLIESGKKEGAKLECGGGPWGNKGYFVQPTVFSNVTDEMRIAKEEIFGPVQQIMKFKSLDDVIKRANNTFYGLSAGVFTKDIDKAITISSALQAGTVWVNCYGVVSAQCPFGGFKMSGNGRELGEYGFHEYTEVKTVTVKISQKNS
Hits are given with their value; 0 = inactive; ? = inconclusive; - = not tested or not shown; [ ] = dose if it differs, or a comment. Unless noted, the call rests on the fitted dose curve; in most records, active means well fitted inhibition curve with a large enough effect (not every such curve was filed as active); inconclusive means small, poorly fitted or top-dose-only effect, or another doubt; inactive means no such curve, though single readings can be large or run the other way.

SMILES	12-hLO inh	PNC assembly inh	IMPase Li cell	IMPase cell inh	HPGD inh	ALDH1A1 block
O=C(Nc1ccc2c(c1)OCO2)c1cccc2c1C(=O)N(C1CCCCC1)C2	-	-	0	-	-	0
O=C(NC(=S)Nc1ccccc1N1CCOCC1)c1ccc([N+](=O)[O-])cc1	0	0	0	-	0	?
CC(C)COc1ccc(CSCCNC(=S)Nc2ccccc2)cc1	28µM	0	0	0	0	0
Cc1cccc(N2CCN(S(=O)(=O)c3ccc4oc(=O)c5ncn(C)c5c4c3)CC2)c1C	-	-	-	0	-	-
O=C(NCc1ccccc1Cl)c1ccc2c(c1)SC1=NS(=O)(=O)CCN12	-	-	0	-	-	4.47µM
C=CCn1c(SCc2nc3sc(C(=O)O)c(C)c3c(=O)[nH]2)nnc1-c1ccccc1	-	-	0	-	-	?
CC1CCCC(NC(=O)Cc2ccc(Br)cc2)C1C (stereo not drawn)	0	0	0	0	16µM	0
Fc1ccc(OCc2nnc(SCCN3CCOCC3)o2)cc1	0	0	0	0	22µM	0
COc1cc(C#N)ccc1OCC(=O)Nc1cccc(S(=O)(=O)N2CCCC2)c1	-	-	0	-	-	13µM
CCN(CC)c1ncnc2c1cnn2Cc1ccc(Cl)cc1	-	-	0	-	-	0
CCCc1nc2ccc(NC(=O)c3ccco3)cc2c(=O)n1Cc1ccc(Cl)cc1	0	0	0	0	0	0
CCC(C)c1ccc(NC(=S)Nc2ccc(OC)c(OC)c2)cc1 (stereo not drawn)	?	0	0	0	0	28.2µM
COCCn1c(=N)c(C(=O)NC(C)c2ccccc2)cc2c(=O)n3cc(C)ccc3nc21 (stereo not drawn)	-	-	-	0	-	-
COc1ccc(CCNC(=O)c2cc(-c3ccccc3O)n[nH]2)cc1OC	0	?	0	0	28µM	0
CNCCCCc1cnc(C)c2[nH]c3ccccc3c12	-	-	0	-	?	?
CCOCCCNC(=O)C(c1ccccc1)N(Cc1ccc2c(c1)OCO2)C(=O)CNC(C)=O (stereo not drawn)	0	0	0	0	0	0
Cc1ccc(-n2c(SCC(=O)NCc3ccco3)nc3nc4c(cc3c2=O)COC(C)(C)C4)cc1	0	0	-	0	-	0.79µM
CC1(C)CC(=O)C=C(N=CC2=C(O)CC(C)(C)CC2=O)C1	0	?	0	0	0	8.9µM
CCC(C)N(C)Cc1cccc(C2(O)CCN(S(=O)(=O)c3ccc(F)c(C)c3)CC2)c1 (stereo not drawn)	0	-113	0	-	0	?
C/C(=N\NC(=S)NCc1ccccc1)c1ccc2ccccc2c1	?	-99	0	-	0	0
CCC1=C(C[C@H]2NCCc3ccccc32)C[C@@H]2c3cc(OC)c(OC)cc3CCN2C1	0[11.4 µM]	-	0	-	0	0[13.5 µM]
C=CCn1c(O)c(N=NC(=O)CNC(=O)/C=C/c2ccco2)c2ccccc21	0	0	0	0	0	10µM
Cc1[nH]n(-c2ccccc2)c(=O)c1C=Nc1cnc2ccccc2c1	0	0	0	0	0	0
Cn1nnnc1SCC(=O)N1CCCc2ccccc21	0	0	0	0	0	0
Cc1nn(CCC(=O)NNC(=S)Nc2ccc([N+](=O)[O-])cc2)c(C)c1[N+](=O)[O-]	-	-	0	-	-	4.5µM
SMILES	12-hLO inh	PNC assembly inh	IMPase Li cell	IMPase cell inh	HPGD inh	ALDH1A1 block
COc1ccc(/C=C\C(=O)Nc2ccccc2C(=O)O)cc1OC	0	-	0	0	?	?
Cc1ccc(-c2nnc(SCC(=O)N3CCCc4ccccc43)n2N)cc1	0	?	0	0	0	13µM
CSc1cc2c(cc1C(F)(F)F)N(C(=O)Nc1cccnc1)CC2	0	-	0	0	0	0
Cc1ccc(-n2c(SCC(=O)NCc3ccco3)nc3sc(C)c(C)c3c2=O)cc1	0	0	0	0	?	0
CCC(C)c1ccccc1NC(=O)COC(=O)c1ccc(N2CCCC2)c([N+](=O)[O-])c1 (stereo not drawn)	0	0	0	0	0	13µM
COc1ccc(NS(=O)(=O)c2cc(S(C)(=O)=O)ccc2C)cc1	0	0	0	-	0	28µM
CCN(c1ccccc1)S(=O)(=O)c1cc(C(=O)Nc2ccc(Br)cc2)ccc1F	0	0	0	-	?	28.2µM
Cc1ccc(NC(=O)Cc2noc3ccccc23)cc1	0	-99	0	-	0	0
O=C(c1ccc(Cl)c(Cl)c1)c1cc(-c2ccccn2)c(N2CCOCC2)s1	0	0	10µM	0	0	?
COc1ccc(-n2c(CCc3ccccc3)nnc2SCC(=O)NCc2ccccc2)cc1	0	-108	0	0	0	?
CCNc1nc(NCC)nc(SCCOc2ccc(C)cc2)n1	0	-113.4	0	-	0	?
COc1ccccc1CN1CCC2(CC1)CCN(C(=O)c1c(C)noc1C)CC2	0	-	0	-	0	0
CCOc1ccc(NC(=O)CSc2nc3ccccc3c(=O)n2CCCC(=O)N2CCCC2)cc1	0	0	-	?	-	0
O=C(OCC#CCSc1nnc(-c2ccccc2)o1)c1cccs1	0	0	0	0	16µM	20µM
O=C(NCc1ccc(F)cc1)c1ccc(Nc2nc3ccccc3n3nnnc23)cc1	-	-	-	0	-	-
O=C(C1=C(O)C(=O)N(CCc2ccccc2)C1c1cccs1)c1ccco1 (stereo not drawn)	-	-	0	-	-	0
CCCS(=O)(=O)c1c(S(=O)(=O)CCC)c2cc(C(C)(C)C)ccn2c1C(=O)c1ccccc1	-	-	-	0	-	-
N#Cc1cc(C(=O)c2ccccc2O)cn(-c2nccs2)c1=O	0	0	0	-	32µM	?
C[C@@]1(C(NC(=O)c2ccc(-c3ccccc3)cc2)c2ccc(Cl)cc2)C[C@H]1C1CCCCC1 (stereo partly drawn)	0	-	0	-	0	0
CC(C)c1ccc(N(C(=O)c2cc3ccccc3oc2=O)C2C=CS(=O)(=O)C2)cc1 (stereo not drawn)	0	0	0	0	0	25.1µM
O=C(COC(=O)c1cc(-c2ccccc2)nc2c(Cl)cccc12)c1ccc(F)cc1	-	-	-	0	-	-
C[C@@]12CCC3c4ccc(OS(=O)(=O)O)cc4CCC3C1CCC2O (stereo partly drawn)	0	-	0	-	0	0
CC1CCN(CC(=O)c2cccs2)CC1	-	-	0	-	-	?
Cc1ccc(NS(=O)(=O)c2ccc(N3CCN(c4ccc(O)cc4)CC3)c([N+](=O)[O-])c2)c(C)c1	0	0	0	-	0	14.1µM
Cc1cccc(C(=O)N2CCNC(=O)C2CC(=O)Nc2ccc(F)cc2)c1 (stereo not drawn)	-	-	-	0	-	-
